A number with no mark means an inactive call. Records with an inconclusive call do not appear. Activity calls are given as the source filed them. Unless noted, calls follow the shape of the dose curve; as a rule, active = well fitted curve in the direction sought with a large enough effect in the repeat runs; inconclusive = weak or mixed curves; inactive = no such curve, though single readings can be large; an effect the other way counts as inactive or inconclusive.

We go through 13 compounds from PubChem BioAssay (Tox21).

Experiment [1] is described as follows: qHTS assay to test for compound auto fluorescence at 535 nm (green) in HEK293 cells (AID 720680).
The nature of experiment [2]: qHTS assay to test for compound auto fluorescence at 460 nm (blue) in HEK293 cell free culture (AID 720681). The method in brief: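 Test compounds were pinned into cell-free culture medium (DMEM with 10% FBS) and fluorescence was read directly at Ex/Em 405/460 nm. Signals were expressed as fluorescence equivalents of triamterene, with DMSO vehicle as control.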
Experiment [3] can be described thus: qHTS assay to test for compound auto fluorescence at 590 nm (red) in HEK293 cell free culture (AID 720683). The method in brief: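 Tox21 10K library compounds were pinned into cell-free DMEM with 10% FBS and fluorescence was read at excitation 540 nm. Activity is expressed as Rose Bengal sodium equivalency.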
Experiment [4] is described as follows: qHTS assay to test for compound auto fluorescence at 590 nm (red) in HepG2 cell free culture (AID 720684). An outline of the steps:
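Measured in medium alone (MEM containing 10% FBS) following pintool addition of compound; emission at 590 nm with 540 nm excitation, referenced to Rose Bengal sodium.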

Experiment [5] can be described thus: qHTS assay to test for compound auto fluorescence at 460 nm (blue) in HepG2 cell free culture (AID 720685). An outline of the steps: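 Compound (23 nL) or DMSO pinned into cell-free MEM with 10% FBS; blue fluorescence read at 405/460 nm excitation/emission, expressed as auto-fluorescence equivalency to triamterene.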
The nature of experiment [6]: qHTS assay to test for compound auto fluorescence at 535 nm (green) in HepG2 cell free culture (AID 720686).
The nature of experiment [7]: qHTS assay to test for compound auto fluorescence at 460 nm (blue) in HepG2 cells (AID 720687). The method in brief:
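Cells (2,000/well in MEM with 10% FBS) attached overnight at 37 C, then were exposed to compound or DMSO for 1 hr at 37 C, 5% CO2. Fluorescence read at Ex/Em 405/460 nm, expressed as triamterene-equivalent signal.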

Experiment [8] deals with Glucocorticoid receptor (Homo sapiens) (UniProt P04150). The experiment is described as follows: qHTS assay to identify small molecule agonists of the glucocorticoid receptor (GR) signaling pathway (AID 720691; active = well fitted activation curve with a large enough effect in the signal ratio in the repeat runs, not every such curve was filed as active; the % refers to the signal ratio). An outline of the steps:
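Agonist mode in a HeLa line carrying a GRE-controlled beta-lactamase reporter. Compounds act for 18 h at 37 C before a 2 h room-temperature FRET substrate step and fluorescence reading.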

The target is the same in experiment [9]. The experiment is described as follows: qHTS assay to identify small molecule antagonists of the glucocorticoid receptor (GR) signaling pathway (AID 720692; active = well fitted inhibition curve with a large enough effect in the signal ratio in the repeat runs, not every such curve was filed as active; the % refers to the signal ratio). The method in brief:
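Cells plated, rested 4 h at 37 C/5% CO2; compounds in DMSO pin-transferred; dexamethasone added to 5 nM final; 18 h at 37 C; B/G FRET substrate added, 2 h room temperature; fluorescence measured.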

Experiment [10] can be described thus: qHTS assay to identify small molecule antagonists of the glucocorticoid receptor (GR) signaling pathway - cell viability counter screen (AID 720693). Also: nearly all actives have a fitted effect of over 55% in size.
The nature of experiment [11]: qHTS assay for identifying genotoxic compounds that show differential cytotoxicity against isogenic chicken DT40 cell lines with known DNA damage response pathways - Rev3 mutant cell line (AID 743014). Also: nearly all actives have a fitted effect of over 55% in size. Also: potency is read from the fitted curve at half-maximal effect.
Experiment [12] can be described thus: qHTS assay to identify small molecule antagonists of the androgen receptor (AR) signaling pathway - cell viability counter screen (AID 743033; also: nearly all actives have a fitted effect of over 45% in size).
Experiment [13] is described as follows: qHTS assay to identify small molecule antagonists of the androgen receptor (AR) signaling pathway using the MDA cell line - cell viability counter screen (AID 743041; also: nearly all actives have a fitted effect of over 45% in size). An outline of the steps:
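Viability counter screen run alongside the AR antagonist reporter: cells seeded 5 h before compound, R1881 added, 16 h incubation at 37C without CO2, fluorescent CellTiter-Fluor signal quantified.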

Experiment [14] in a line: qHTS assay to identify small molecule antagonists of the thyroid receptor (TR) signaling pathway - cell viability counter screen (AID 743064). Also: nearly all actives have a fitted effect of over 50% in size. The method in brief:
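In rat pituitary GH3.TRE-Luc reporter cells co-exposed to compound and 1 nM T3 for 23.5 h, cytotoxicity was assessed with CellTiter-Fluor in the same wells, read by fluorescence.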

Experiment [15] can be described thus: qHTS assay for identifying genotoxic compounds that show differential cytotoxicity against isogenic chicken DT40 cell lines with known DNA damage response pathways - Rad54/Ku70 mutant cell line (AID 743015). Also: nearly all actives have a fitted effect of over 60% in size.
The nature of experiment [16]: qHTS assay for identifying genotoxic compounds that show differential cytotoxicity against isogenic chicken DT40 cell lines with known DNA damage response pathways - wild type cell line (AID 743012). Also: nearly all actives have a fitted effect of over 60% in size. The method in brief: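 Cells (DT40 wild type, 300/well) are treated with DMSO-dissolved compounds after a ~0.5 h pre-incubation and kept 40 h at 37 C/5% CO2. Viability is then measured by CellTiter-Glo luminescence following 30 min at room temperature.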

Experiment [17] concerns the target Androgen receptor (Homo sapiens) (UniProt P10275). Description: qHTS assay to identify small molecule antagonists of the androgen receptor (AR) signaling pathway (AID 743035; active = well fitted inhibition curve with a large enough effect in the signal ratio in the repeat runs, not every such curve was filed as active; the % refers to the signal ratio). An outline of the steps:
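Antagonism is scored as loss of R1881-driven beta-lactamase reporter expression in HEK293 cells carrying the reporter under a UAS element, after 16 h co-treatment at 37C and a 2 h room-temperature FRET substrate read.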

The target is the same in experiment [18]. Description: qHTS assay to identify small molecule agonists of the androgen receptor (AR) signaling pathway using the MDA cell line (AID 743040; also: nearly all actives have a fitted effect of over 20% in size). The method in brief: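 Luminescence from ONE-Glo, read after 30 min at room temperature, reflects MMTV-driven luciferase in MDA-kb2 cells (AR- and GR-responsive). Treatment lasted 16 h at 37C, 0% CO2.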
For experiment [19] the target is unchanged. Description: qHTS assay to identify small molecule antagonists of the androgen receptor (AR) signaling pathway using the MDA cell line (AID 743042; also: nearly all actives have a fitted effect of over 55% in size). An outline of the steps:
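MDA-kb2 cells (human breast carcinoma, stably carrying an MMTV-luciferase reporter responsive to AR and GR) were plated at 3,000 cells/well and preincubated 5 hr at 37C, then given compound plus R1881 agonist for 16 h. ONE-Glo luminescence was read.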

Experiment [20] is described as follows: qHTS assay to test for compound auto fluorescence at 535 nm (green) in HEK293 cell free culture (AID 720682). The method in brief:
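Green-channel intensity (Ex/Em 485/535 nm) was recorded from compound-treated wells containing only DMEM with 10% FBS. Fluorescein provided the equivalency standard.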
% is scaled to controls: 0 for no effect and ±100 for the full control effect.

Androgen receptor (Homo sapiens), sequence (P10275 whole entry, looked up): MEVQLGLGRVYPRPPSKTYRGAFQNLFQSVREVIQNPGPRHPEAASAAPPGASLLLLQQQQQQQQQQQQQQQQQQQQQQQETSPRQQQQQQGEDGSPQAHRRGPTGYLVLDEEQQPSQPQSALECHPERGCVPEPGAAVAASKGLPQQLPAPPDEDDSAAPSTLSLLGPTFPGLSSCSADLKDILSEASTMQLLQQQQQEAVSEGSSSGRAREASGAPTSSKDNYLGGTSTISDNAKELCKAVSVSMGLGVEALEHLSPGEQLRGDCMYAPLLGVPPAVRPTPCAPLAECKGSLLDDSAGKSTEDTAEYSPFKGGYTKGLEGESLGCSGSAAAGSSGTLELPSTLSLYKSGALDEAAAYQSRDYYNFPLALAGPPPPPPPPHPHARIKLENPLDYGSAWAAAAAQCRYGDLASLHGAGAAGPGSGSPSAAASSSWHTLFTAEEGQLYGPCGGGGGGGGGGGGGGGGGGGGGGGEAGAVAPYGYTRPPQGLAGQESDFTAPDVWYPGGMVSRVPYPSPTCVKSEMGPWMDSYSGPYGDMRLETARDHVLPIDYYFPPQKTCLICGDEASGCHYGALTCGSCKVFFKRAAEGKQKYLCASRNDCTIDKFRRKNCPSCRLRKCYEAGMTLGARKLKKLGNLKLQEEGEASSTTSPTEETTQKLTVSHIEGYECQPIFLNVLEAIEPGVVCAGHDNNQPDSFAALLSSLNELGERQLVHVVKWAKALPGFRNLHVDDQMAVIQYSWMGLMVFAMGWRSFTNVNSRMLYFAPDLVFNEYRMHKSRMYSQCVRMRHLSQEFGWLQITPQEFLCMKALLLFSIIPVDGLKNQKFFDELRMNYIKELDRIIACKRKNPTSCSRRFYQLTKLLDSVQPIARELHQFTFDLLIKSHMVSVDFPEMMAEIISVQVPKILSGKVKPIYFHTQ
Glucocorticoid receptor (Homo sapiens), sequence (P04150 whole entry, looked up): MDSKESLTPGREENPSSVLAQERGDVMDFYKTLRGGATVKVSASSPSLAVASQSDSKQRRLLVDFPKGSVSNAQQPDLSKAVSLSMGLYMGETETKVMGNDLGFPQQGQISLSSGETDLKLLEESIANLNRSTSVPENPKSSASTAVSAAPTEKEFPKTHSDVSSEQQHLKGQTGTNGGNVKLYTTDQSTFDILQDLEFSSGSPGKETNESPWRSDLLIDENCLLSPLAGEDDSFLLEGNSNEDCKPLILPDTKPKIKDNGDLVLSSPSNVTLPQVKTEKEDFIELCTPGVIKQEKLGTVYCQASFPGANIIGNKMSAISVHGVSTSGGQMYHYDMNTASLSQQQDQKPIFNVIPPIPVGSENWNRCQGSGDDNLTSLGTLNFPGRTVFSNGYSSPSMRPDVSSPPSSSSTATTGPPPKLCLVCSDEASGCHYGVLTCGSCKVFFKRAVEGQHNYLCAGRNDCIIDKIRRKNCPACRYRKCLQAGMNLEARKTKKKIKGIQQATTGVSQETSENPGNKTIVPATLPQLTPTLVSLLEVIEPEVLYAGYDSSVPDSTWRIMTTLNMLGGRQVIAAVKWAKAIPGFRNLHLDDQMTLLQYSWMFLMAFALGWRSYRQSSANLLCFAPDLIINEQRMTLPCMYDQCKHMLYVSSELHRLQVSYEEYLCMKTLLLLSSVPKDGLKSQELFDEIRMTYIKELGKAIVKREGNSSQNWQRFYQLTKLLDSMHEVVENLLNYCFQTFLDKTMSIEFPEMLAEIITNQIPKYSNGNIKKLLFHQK

Take `CC(C)(O)CCCC1=CCC(C=O)CC1` (configuration not stated): the compound was classed as inactive in experiment [1], in experiment [2], in experiment [3], in [4], in [5] and in experiment [6]. For the same compound, the call in experiment [7], in experiment [9], in experiment [10], in [12] and in experiment [13] was inactive. The Potency result in experiment [8] and in experiment [14] was “inactive” in each case. Moreover, the Potency in experiment [11] was 65.2 µM (active).

As for `COc1ccc2cc(CCC(C)=O)ccc2c1`, in experiment [1], the fluorescence, % of fluorescein is -0.0683% [at 18.6 µM]. For the same compound, the figures for the fluorescence, % of fluorescent control in experiment [2], in [3] and in [5] were -0.26% [at 18.6 µM], 0.474% [at 18.6 µM] and 0.0413% [at 18.6 µM], respectively. Besides, the fluorescence, % of Rose Bengal in [4] is -0.0935% [at 18.6 µM]. Moreover, the Potency result in experiment [8], in [11], in [15] and in experiment [14] was “inactive” in each case. Further, the result in experiment [10], in [12] and in experiment [13] was inactive.

On to `C[C@@H]1NC(=O)[C@@H](N)CNC(=O)[C@H](C2CCNC(N)=N2)NC(=O)/C(=C/NC(N)=O)NC(=O)[C@H](CNC(=O)C[C@@H](N)CCCN)NC1=O` (some centres not stated), for which the compound was classed as inactive in [1], in experiment [2], in experiment [3], in [4], in [5] and in experiment [6]. The compound was classed as inactive in [10], in [12] and in experiment [13]. The Potency entry in experiment [8], in [16], in experiment [11], in experiment [15] and in experiment [14] was “inactive” throughout.

Consider `CC(C)(C)NCC(O)COc1cccc2c1CCC(=O)N2` (configuration not stated), for which the fluorescence, % of fluorescein in [1] is 0.0295% [at 18.6 µM]. Moreover, the fluorescence, % of fluorescent control in experiment [2] is 0.183% [at 18.6 µM]; in experiment [3] it was -0.0457% [at 18.6 µM]; in experiment [5], -0.0069% [at 18.6 µM]; in [7] it was 0.113% [at 18.6 µM]. Further, the fluorescence, % of Rose Bengal in experiment [4] was -0.307% [at 18.6 µM]. For the same compound, in [6], the fluorescence, % of fluorescein control was -0.0625% [at 18.6 µM]. Moreover, the Potency entry in experiment [8], in [11] and in experiment [14] was “inactive” each time. In addition, the outcome in experiment [17], in [18], in experiment [13] and in experiment [19] was inactive.

As for `O=C[C@@H](O)[C@H](O)[C@H](O)CO`, the outcome in experiment [1], in experiment [2], in experiment [3], in experiment [4], in experiment [5] and in experiment [6] was inactive. The compound was called inactive in experiment [17], in [18] and in [19]. In addition, the Potency result in experiment [11], in [15] and in [14] was “inactive” each time.

As to `CC(=O)c1c(C)cc(C(C)(C)C)cc1C`, the compound was classed as inactive in experiment [1], in experiment [20], in experiment [3], in experiment [5], in experiment [7] and in experiment [10]. Also, the Potency result in [16], in experiment [11] and in [14] was “inactive” each time.

In the case of `C=CCOC(=O)CCCCCCCC`, the outcome in experiment [1], in experiment [2], in experiment [3], in experiment [4], in experiment [5] and in [6] was inactive. The call in [7], in experiment [12] and in [13] was inactive. In addition, the Potency result in experiment [16], in experiment [11], in experiment [15] and in experiment [14] was “inactive” in each case.

Turning to `CCO[Si](CC(C)C)(OCC)OCC`, the call in experiment [1], in experiment [2], in experiment [3], in experiment [5] and in experiment [6] was inactive. Besides, the Potency result in experiment [8], in experiment [16], in experiment [15] and in experiment [14] was “inactive” throughout. For the same compound, the Potency in [11] is 24.3 µM (active).

Regarding `Cc1cc(O)c(Cl)cc1C`, the call in experiment [1], in experiment [2], in experiment [3], in experiment [4], in experiment [5] and in experiment [6] was inactive. For the same compound, the compound was called inactive in experiment [7], in experiment [12] and in experiment [13]. Further, the Potency result in experiment [8], in [16], in experiment [11], in experiment [15] and in experiment [14] was “inactive” throughout.

On to `O=S(=O)(O)c1ccc(Cl)cc1`, for which the call in experiment [1], in [2], in experiment [3], in [4], in experiment [5] and in [7] was inactive. The outcome in [10], in experiment [12] and in experiment [13] was inactive. Moreover, the Potency result in experiment [8], in experiment [16], in experiment [11], in [15] and in experiment [14] was “inactive” each time.

`C/C=C/C(=O)CCCC`: the call in experiment [1], in experiment [2], in [3], in experiment [4], in experiment [5] and in experiment [6] was inactive. The call in [7], in experiment [10], in experiment [12] and in experiment [13] was inactive. Also, the Potency result in experiment [16], in [11], in experiment [15] and in experiment [14] was “inactive” throughout.

For `CCCCCCCC(=O)N(C)C`, the compound was called inactive in experiment [1], in [2], in [3], in experiment [4], in experiment [5] and in experiment [6]. The compound was called inactive in experiment [12] and in experiment [13]. The Potency entry in [11], in experiment [15] and in [14] was “inactive” in each case.

With `CC(C)(C)c1ccc(N)cc1`, the result in experiment [1], in experiment [2], in experiment [3], in experiment [5], in experiment [7] and in experiment [12] was inactive. For the same compound, the Potency result in [8], in [16], in experiment [11], in experiment [15] and in experiment [14] was “inactive” each time.
